Among the data in PubChem BioAssay (EPA / NIEHS) are outcome and AC50 values, retold here.

“And” between values parts separate entries of the source, which are not always exact repeats. Identical values can stand only once. Results filed as inconclusive are left out. The source made the active and inactive calls. The calls were made as follows, unless noted: active = hit-call score of the fitted dose curve at least 0.9, where 1 is the maximum; inactive = score below 0.9.

Test [1] is described as follows: CCTE_Mundy_HCI_Cortical_NOG_NeuriteCount: CCTE's Neurite Outgrowth Assay in rat cortical cells for Neurite Count, Mundy Lab (AID 2284212).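 Also: cells fixed about two days after chemical exposure began.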 The method in brief: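 Neurite number per cell from high-content imaging of betaIII-tubulin immunostaining, with Hoechst nuclear counterstain.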
Test [2] in a line: CCTE_Mundy_HCI_Cortical_NOG_NeuriteLength: CCTE's Neurite Outgrowth Assay in rat cortical cells for Neurite Length, Mundy Lab (AID 2284213).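 As to AC50: neurites imaged about 48 to 50 h after chemical exposure began.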 The method in brief: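 Neurite length was read by high-content imaging of βIII-tubulin-labelled neurites in rat primary cortical cultures. Activity was fitted relative to DMSO.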
Test [3] is described as follows: CCTE_Mundy_HCI_Cortical_Synap_Neur_Matur_NeuriteLength: CCTE's Synaptogenesis and Neurite Maturation Assay in rat cortical cells for Neurite Length, Mundy Lab (AID 2284214). An outline of the steps:
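Rat cortical neurons, AraC at DIV 5; compound + media change DIV 7, end DIV 12 (288.33 h). Fix, MAP2/synaptophysin/Hoechst immunostain, automated HCI of neurite length vs DMSO.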

Test [4] is described as follows: CCTE_Mundy_HCI_Cortical_Synap_Neur_Matur_NeuriteSpotCountPerNeuron: CCTE's Synaptogenesis and Neurite Maturation Assay in rat cortical cells for Neurite Spot Count per Neuron Count, Mundy Lab (AID 2284215). An outline of the steps: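 Rat primary cortical cultures given AraC at DIV 5, dosed from DIV 7 to DIV 12 with media change. Fixed, stained for MAP2, synaptophysin and Hoechst; neurite-associated synaptophysin puncta per neuron quantified by high-content imaging versus DMSO.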

Test [5] can be described thus: CCTE_Mundy_HCI_Cortical_Synap_Neur_Matur_SynapseCount: CCTE's Synaptogenesis and Neurite Maturation Assay in rat cortical cells for Synapse Count, Mundy Lab (AID 2284218). An outline of the steps: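 Primary rat cortical culture; AraC DIV 5 to arrest glia; compound + media change DIV 7; terminated DIV 12. PFA/Hoechst fix, anti-MAP2 + anti-synaptophysin immunostain; HCI synapse count/neuron; DMSO = baseline.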

Test [6] can be described thus: CCTE_Mundy_HCI_hN2_NOG_NeuriteCount: CCTE's Neurite Outgrowth Assay in human hN2 cells for Neurite Count, Mundy Lab (AID 2284219; active = hit-call score of the fitted dose curve at least 0.9, where 1 is the maximum). An outline of the steps: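 In this morphology assay, hNP1-derived neurons received test chemical 2 h post-plating and were fixed two days later in warm paraformaldehyde/sucrose containing Hoechst 33342. Neurites, labelled by rabbit anti-βIII-tubulin (1:800) and Alexa Fluor-488 (1:500), were counted automatically.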

A short description of test [7]: CCTE_Mundy_HCI_hN2_NOG_NeuriteLength: CCTE's Neurite Outgrowth Assay in human hN2 cells for Neurite Length, Mundy Lab (AID 2284220; active = hit-call score of the fitted dose curve at least 0.9, where 1 is the maximum). The method in brief: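 Using βIII-tubulin immunofluorescence and Hoechst nuclear counterstain, this component quantifies neurite length in hNP1-derived neurons.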
Test [8] in a line: CCTE_Mundy_HCI_Cortical_Synap_Neur_Matur_NeuriteCount: CCTE's Synaptogenesis and Neurite Maturation Assay in rat cortical cells for Neurite Count, Mundy Lab (AID 2284222).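 As to outcome: exposure from day 7 to day 12 in vitro with readout at day 12.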 An outline of the steps:
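Rat primary cortical cells; AraC added at DIV 5, chemicals dosed with media change at DIV 7 through DIV 12. MAP2/synaptophysin/Hoechst immunostaining, high-content imaging of neurite number; fitted relative to DMSO.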

The nature of test [9]: CCTE_Mundy_HCI_Cortical_Synap_Neur_Matur_CellBodySpotCount: CCTE's Synaptogenesis and Neurite Maturation Assay in rat cortical cells for Cell Body Spot Count, Mundy Lab (AID 2284223). An outline of the steps: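 Primary rat cortical cultures, AraC added at DIV 5; dosed DIV 7 through DIV 12 […]. Fixed, stained for MAP2 and synaptophysin with Hoechst; cell body-associated synaptophysin puncta per neuron counted by high-content imaging, loss vs DMSO.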

A short description of test [10]: CCTE_Mundy_HCI_hN2_NOG_NeuronCount: CCTE's Neurite Outgrowth Assay in human hN2 cells for Neuron Count, Mundy Lab (AID 2284221; active = hit-call score of the fitted dose curve at least 0.9, where 1 is the maximum). An outline of the steps: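 Read-out is the number of betaIII-tubulin-positive neurons imaged by automated high-content analysis, with DMSO as negative control.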
Test [11] in a line: UKN4_HCS_LUHMES_cell_viability: Viability Assessment in the University of Konstanz (UKN) Leist Lab Neurite Outgrowth Assay in human LUHMES cells (UKN4) (AID 2284232). The method in brief:
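Fluorescence intensity from high-content imaging of Hoechst H-33342/calcein-AM-stained cells served as the viability read-out. Human LUHMES precursors were differentiated 2 days, replated and treated 24 h; curves were fitted bidirectionally against DMSO.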

The nature of test [12]: UKN2_HCS_IMR90_cell_viability: Viability Assessment in the University of Konstanz (UKN) Leist Lab Neural Crest Cell Migration Assay in human induced IMR90 Pluripotent Stem Cells (UKN2) (AID 2284233).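 Also: viability of neural crest cells differentiated from IMR90 iPSC measured by calcein-AM fluorescence imaging; cells exposed to compound for 24 h after a 24 h migration phase.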 An outline of the steps:
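iPSC-derived (IMR90) neural crest cells seeded around silicone stoppers on PLO/laminin/fibronectin; after 24 h migration in N2-S with EGF/FGF, chemical added for 24 h. Calcein-AM/Hoechst stained 30 min, high-content imaged; bidirectional fit versus DMSO.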

The nature of test [13]: TAMU_PeakParms_SingleDonor1434_Chronotropy: Texas A&M University (TAMU) 1.5-hr Human Induced Pluripotent Stem Cell (iPSC)-derived Cardiomyocytes Calcium (Ca+2) Flux Assay for Cardiotoxicity: Chronotropy (changes in peak frequency) (AID 2284217). The settings on record: actives raise or lower the signal. An outline of the steps: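 iPSC-derived cardiomyocytes (single donor 1434) dosed at 0.2, 1, 10 and 100 uM in 0.5% DMSO for 1.5 h at 37C; Ca2+ dye fluorescence gave average beat frequency. Zero-beat points removed; bidirectional fit versus DMSO, POD as EC05.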

A short description of test [14]: BSK_BT_PBMCCytotoxicity: PBMC Cytotoxicity Assessment in the BioMAP Diversity Plus: BT Assay (AID 2284225).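 Also: PBMC viability measured by Alamar Blue dye reduction fluorescence.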 To be noted: primary human B cells with PBMC. The method in brief:
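PBMC (75,000/well) pretreated with compound 1 h, then activated with SEB and TSST-1 (20 ng/mL each final), incubated 90 h; Alamar Blue added 6 h, fluorescence read at 546/580 nm. Fitted relative to DMSO.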

Read-out in test [15]: Secreted IgG (sIgG), gene 3500
Briefly: BSK_BT_sIgG: BioMAP Diversity Plus: BT Assay for Secreted IgG (sIgG) Biomarker Activity (AID 2284226). The settings on record: primary human B cells with PBMC. An outline of the steps: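 Read-out: ELISA for secreted IgG after 24 h of chemical exposure in a B cell plus PBMC co-culture. Values reflect upward-direction fitting against DMSO negative controls.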

Read-out in test [16]: Interleukin 6 (IL6), IL6 (gene 3569)
Briefly: BSK_BT_xIL6: BioMAP Diversity Plus: BT Assay for Interleukin 6 (IL6) Biomarker Activity (AID 2284228). The settings on record: primary human B cells with PBMC. The method in brief:
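Human B cell/PBMC co-culture; secreted IL-6 quantified by Luminex xMAP 24 h after chemical dosing, fitted relative to DMSO. Parallel PBMC viability by Alamar Blue after 1 h pretreatment, 20 ng/mL SEB and TSST-1, 90 h incubation.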

Read-out in test [17]: Interleukin 17A (IL17A), IL17A (gene 3605)
Briefly: BSK_BT_xIL17A: BioMAP Diversity Plus: BT Assay for Interleukin 17A (IL17A) Biomarker Activity (AID 2284229). To be noted: primary human B cells with PBMC. An outline of the steps:
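Co-culture of human B cells and PBMC, dosed for 24 h in 96-well format. Secreted IL-17A measured with Luminex xMAP; gain-direction fitting against DMSO as baseline.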

Read-out in test [18]: Tumor necrosis factor (Homo sapiens) (UniProt P01375)
Briefly: BSK_BT_xTNFa: BioMAP Diversity Plus: BT Assay for Tumor necrosis factor alpha (TNF-alpha) Biomarker Activity (AID 2284230). To be noted: primary human B cells with PBMC. An outline of the steps:
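B cells with PBMC in co-culture, dosed and sampled at 24 h; secreted TNF-alpha measured by Luminex xMAP bead assay. Activity fitted in the gain direction against DMSO as negative control and baseline.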

Read-out in test [19]: Vascular cell adhesion molecule 1 (VCAM1), VCAM1 (gene 7412)
Nature of the test: BSK_MyoF_VCAM1: BioMAP Diversity Plus: MyoF Assay for Vascular cell adhesion molecule 1 (VCAM1) Biomarker Activity (AID 2284231). To be noted: primary human lung fibroblasts. The method in brief:
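Primary human lung fibroblasts (BioMAP MyoF system) dosed with chemical, VCAM-1 measured by ELISA 24 hours later. Fitted in the positive direction against DMSO; parallel SRB staining assessed cytotoxicity.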

The nature of test [20]: CCTE_Mundy_HCI_hNP1_Pro_ResponderAvgInten: CCTE's Proliferation Assay in human neuroprogenitor cells, Mundy Lab (AID 2284224; active = hit-call score of the fitted dose curve at least 0.9, where 1 is the maximum;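 also: human neural progenitor cells hNP1 derived from WA09 embryonic stem cells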). An outline of the steps:
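Human neuroprogenitors (hNP1, WA09 lineage) receive test chemical after 40 to 44 hours of attachment. A four-hour BrdU pulse begins twenty hours later, followed by fixation and high content imaging; signal is referenced to DMSO controls.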

Sequence of Tumor necrosis factor (Homo sapiens) (P01375 whole entry, looked up): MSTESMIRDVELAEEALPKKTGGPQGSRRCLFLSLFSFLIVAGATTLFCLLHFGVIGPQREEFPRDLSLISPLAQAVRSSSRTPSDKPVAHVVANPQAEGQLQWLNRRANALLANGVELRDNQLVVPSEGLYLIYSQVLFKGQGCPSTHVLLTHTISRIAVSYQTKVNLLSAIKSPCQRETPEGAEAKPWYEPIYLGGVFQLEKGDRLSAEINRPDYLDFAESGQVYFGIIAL

Turning to `OC(Cn1cncn1)(Cn1cncn1)c1ccc(F)cc1F`, the compound was classed as inactive in [1], in test [2], in [3], in test [4], in test [5] and in [6]. The compound was classed as inactive in [7], in test [8] and in test [9].
Consider `NNC(=O)c1ccncc1`, for which the call in [1], in [2], in [3], in test [4], in test [5] and in test [6] was inactive. Also, the outcome in [7], in test [8] and in test [9] was inactive.
Turning to `NC(=O)N1c2ccccc2C=Cc2ccccc21`, the call in test [1], in test [2], in test [3], in [4], in test [5] and in test [6] was inactive. In addition, the result in test [7], in [10], in test [8], in test [9], in test [11] and in test [12] was inactive.
As to `Cn1cc[nH]c1=S`, the outcome in test [1], in test [2], in [3], in test [4], in test [5] and in [8] was inactive. In [9], the call was inactive.
With `CC(C)C(=O)Nc1ccc([N+](=O)[O-])c(C(F)(F)F)c1`, the outcome in test [13] was inactive.
Regarding `Cc1cccc(O)c1C`, the outcome in test [14], in [15], in test [16], in [17], in test [18] and in test [19] was inactive.
As for `OC[C@H]1O[C@@](CO)(O[C@H]2O[C@H](CO)[C@@H](O)[C@H](O)[C@H]2O)[C@@H](O)[C@@H]1O`, the result in [13] was inactive.
Regarding `FC(F)C(F)(F)COCC1CO1` (stereo not given), the outcome in test [14], in test [15], in test [16], in [17], in test [18] and in test [19] was inactive.
`NCC(F)(F)C(F)(F)C(F)(F)C(F)(F)F`: the result in test [14], in [15], in test [16], in [17], in [18] and in test [19] was inactive.
Broadly, the AC50 is the midpoint of the concentration-response curve, whichever way the signal moves. With `OCc1c[nH]c2ccccc12`, the outcome in test [14], in test [17], in test [18] and in test [19] was inactive. For the same compound, the AC50 in test [15] is 30.8 µM (active); in [16], 3.97 µM (active).
On to `OC(O)(C(F)C(O)(O)C(F)(F)F)C(F)(F)F`, for which the result in test [14], in test [17], in test [18] and in test [19] was inactive. In addition, the half-maximal activity concentration (AC50) in test [15] is 32.6 µM (active) and 39.1 µM (active); in [16], 53.3 µM (active) and 52 µM (active).
For the compound `C[C@]12C=CC(=O)C=C1CC[C@H]1[C@@H]3C[C@@H](O)[C@](O)(C(=O)CO)[C@@]3(C)C[C@H](O)[C@@]12F`, the concentration at half-maximal activity (AC50) in [1] is 22.7 µM (active); in [2], 19.7 µM (active); in test [3], 2.59 µM (active); in test [4], 3 µM (active); in test [5], 4.2 µM (active); in [8] it was 18.8 µM (active). In addition, the AC50 in [9] is 15 µM (active). Also, the call in test [20] was inactive.
Regarding `FC(F)(F)C(F)(F)C(F)(F)C(F)(F)C(F)(F)C(F)(F)I`, the compound was called inactive in test [20], in test [14], in [15], in test [16], in test [17] and in test [18]. Besides, in test [19], the AC50 was 25.3 µM (active) and 40.7 µM (active).
For `c1ccc2c(c1)-c1cccc3c1c-2cc1ccccc13`, in test [13], the AC50 was 4.53 µM (active).
